Out of some 360,000 compounds screened, about 2,100 (0.58%) were called active. No stated cut-off is given here; in the data, active means inhibition above about 36%; inactive means the rest. What follows is part of a selection rich in actives, with near analogues and random picks from the rest.

Chain of NEDD8-conjugating enzyme Ubc12 (Homo sapiens) + NEDD8-activating enzyme E1 regulatory subunit (Homo sapiens) (P61081 whole entry, looked up): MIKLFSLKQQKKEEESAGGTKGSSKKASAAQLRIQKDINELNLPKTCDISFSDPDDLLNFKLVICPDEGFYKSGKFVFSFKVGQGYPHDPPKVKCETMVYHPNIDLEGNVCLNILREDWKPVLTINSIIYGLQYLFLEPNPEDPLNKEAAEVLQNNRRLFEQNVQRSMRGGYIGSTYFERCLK
Chain of NEDD8-conjugating enzyme Ubc12 (Homo sapiens) + NEDD8-activating enzyme E1 regulatory subunit (Homo sapiens) (Q13564 whole entry, looked up): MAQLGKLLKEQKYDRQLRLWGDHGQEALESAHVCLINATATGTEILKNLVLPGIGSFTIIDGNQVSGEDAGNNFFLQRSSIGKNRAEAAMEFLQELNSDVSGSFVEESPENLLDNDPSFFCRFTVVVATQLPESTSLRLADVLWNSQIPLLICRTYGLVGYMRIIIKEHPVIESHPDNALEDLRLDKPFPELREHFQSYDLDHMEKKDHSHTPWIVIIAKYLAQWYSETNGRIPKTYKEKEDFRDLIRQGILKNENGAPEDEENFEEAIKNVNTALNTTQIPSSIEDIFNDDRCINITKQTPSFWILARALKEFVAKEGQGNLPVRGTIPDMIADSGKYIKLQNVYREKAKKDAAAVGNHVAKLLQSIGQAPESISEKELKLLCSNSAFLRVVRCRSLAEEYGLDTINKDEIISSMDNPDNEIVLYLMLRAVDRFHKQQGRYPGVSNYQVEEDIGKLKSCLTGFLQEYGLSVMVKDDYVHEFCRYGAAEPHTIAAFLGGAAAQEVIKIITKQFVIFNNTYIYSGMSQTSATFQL

This assay concerns the target NEDD8-conjugating enzyme Ubc12 (Homo sapiens) + NEDD8-activating enzyme E1 regulatory subunit (Homo sapiens) (UniProt P61081+Q13564). The assay is described as follows: inhibitors of cullin neddylation, primary screen, biochemical, TR-FRET, uHTS, NAE and Ubc12 (AID 651699). The note with it: at 25 µM, active compounds read high. On the technique in general: In TR-FRET formats the signal depends on donor and acceptor labels being close together.
For orientation: inhibition means the change of the read-out against control, counted positive when it falls. On to `CC(=O)c1c(Nc2ccccc2)sc(C(=O)c2ccccc2)c1C`, for which the inhibition is 5.82% (inactive).
Turning to `COC(=O)c1noc(C)c1-c1ccnn1C(=O)c1ccc(Cl)cc1`, the inhibition is -11.9% (inactive).
The value for `CN(Cc1ccccc1)C(=O)CCC1CCN(C(=O)c2ccco2)CC1` was 6.05% (inactive); that for `CC(=O)Oc1c(C(=O)c2nnc(C)o2)c(=O)n(Cc2ccccc2)c2ccccc12` was 40% (active); that for `CC(C)(C)OC(=O)C[C@@H]1C/C=C\C[C@@H](CC(=O)N[C@H](CO)Cc2ccccc2)C(=O)NCCOC1=O` was -4.28% (inactive).
The value for `COCc1ccc(C(=O)N2CCc3c([nH]c4ccccc34)C2c2ccccn2)s1` (stereo unspecified) was -1.93% (inactive); that for `CC(OC(=O)c1cc2ccccc2o1)C(=O)Nc1ccc(N2CCOCC2)cc1` (stereo unspecified) was 2.93% (inactive); that for `CC1(C)S[C@@H]2[C@H](NC(=O)COc3ccccc3)C(=O)N2C1C(=O)OCc1ccccc1` (stereo partly specified) was 3.84% (inactive).
The value for `CC[C@]12c3[nH]c4ccc(Cl)cc4c3CCN1C(=O)[C@@H](CC(=O)NCCCOC)C[C@@H]2C(=O)N1CCN(C(=O)c2ccco2)CC1` was 3.68% (inactive).
Take `CC1=CC(C)(C)N(C(=O)CSc2nnc(-c3ccccc3)o2)c2ccc(C)cc21`: the inhibition is -0.38% (inactive).
The value for `COC(=O)c1ccc2nc(-c3ccc(Cl)cc3)c(Cc3cccc(F)c3)n2c1` was 25.5% (inactive).
The value for `Cc1cccc(N2CCN(C(=O)CN(C)S(=O)(=O)c3ccc4c(c3)CCC(=O)N4)CC2)c1C` was 4.09% (inactive).
As for `C=CCN1C(=O)C(O)(CC(=O)c2ccccn2)c2ccccc21` (stereo unspecified), the inhibition was 1.24% (inactive).
The value for `CCSC1=NCCN1S(=O)(=O)c1ccc(F)cc1` was 8.82% (inactive); that for `CC(Sc1nc2c([nH]c3ccccc32)c(=O)n1C)c1ccccc1` (stereo unspecified) was -4.19% (inactive).
The value for `Cc1noc(C)c1C(=O)OCC(=O)/C=C1\N(C)c2ccccc2C1(C)C` was 43.7% (active); that for `O=C(Nc1cc(-c2nn(CC(=O)N3CCCCC3)c(=O)c3ccccc23)ccc1N1CCOCC1)c1ccc(Cl)cc1` was 20.1% (inactive).
The value for `O=S(=O)(NCCCN1CCOCC1)c1ccc(F)c(Cl)c1` was -7.79% (inactive).
Take `Cc1ccc(C2CC(c3cccc(NS(C)(=O)=O)c3)=NN2S(C)(=O)=O)cc1` (stereo unspecified): the inhibition is 7.24% (inactive).
The value for `Cc1ccc2occ(/C=N/NC(=O)c3ccccc3C)c(=O)c2c1` was 42.8% (active); that for `Cc1ccc2[nH]c3c(=O)n(CC(=O)NCCc4ccc(Cl)cc4)ncc3c2c1` was -2.38% (inactive); that for `CNC(=O)c1csc(Cc2c(Cl)sc3ccc(Cl)cc23)n1` was -6.49% (inactive).
The value for `C=CCOC(=O)C1=C(C)N=C2SCCC(=O)N2C1/C=C/c1ccccc1OC` (stereo unspecified) was -7.53% (inactive); that for `COc1ccc(Cl)cc1NC(=O)CN(C)C(=O)c1ccc2n[nH]nc2c1` was 7.09% (inactive); that for `CCN(CC(=O)Nc1c(F)cccc1F)C(=O)c1ccc(-c2ccccc2)cc1` was 4.05% (inactive).
The value for `Cc1noc(C)c1COc1ccc2ccc(=O)oc2c1` was 42.9% (active).

Source of the values: PubChem BioAssay AID651699 (Sanford-Burnham Center for Chemical Genomics, 2012).
